Measurements published in ChEMBL document CHEMBL3988442, “University of Dundee, Small-Polar-MMV Screening Library” (2021).
Out of some 48,000 compounds screened, about 13,000 (27%) showed an effect of 50% or more. Some of the results follow.

Test system: Wolbachia pipientis
Experiment: Anti-Wolbachia Cell-Based Screen
Type: functional
Design: scale not given: in the data most compounds retested in dose-response had high values
Details: 5 µM

Row | Structure (SMILES) | Percent Effect [%]
1 | Cc1ccccc1CN(Cc1ccccn1)C(=O)CNS(C)(=O)=O | -13.04
2 | Cc1ccc(-c2n[nH]cc2CN(Cc2nccn2C)C(C)C)cc1C | -8.138
3 | CCc1ccc(C(=O)N2CCCC2c2c(C)nn(C)c2OC)o1 (stereo not drawn) | 54.64
4 | CC(=O)N1C[C@@H](c2ccsc2)[C@@H]2CN(CC3CCCCC3)CC[C@@H]21 | 84.31
5 | CNC(=O)CS(=O)(=O)C1CCN(S(=O)(=O)c2ccccc2Br)CC1 | 9.932
6 | CN(C)CCNc1cc(-c2ccc[nH]c2=O)c2cc[nH]c2n1 | 6.813
7 | COCCNC(=O)NC1(c2nc(C)no2)CCCCC1 | -1.61
8 | c1ncn(CC2CCCCN2Cc2csc(C3CCCC3)n2)n1 (stereo not drawn) | 3.175
9 | Cc1cnn(CC2CCCCN2CCn2cncn2)c1 (stereo not drawn) | -5.934
10 | COCCNC(=O)CSCc1nc(O)c2cc(C(C)C)sc2n1 | -3.697
11 | COCC1(CNc2cc(C(C)C)nc(N)n2)CC1 | 12.37
12 | NC(=O)c1cc2c(nc1N1C[C@H]3OC(=O)N(C4CCCC4)[C@H]3C1)CCC2 | 94.23
13 | COCCN(C/C=C/c1ccccc1)Cc1ncc[nH]1 | 16.38
14 | Cl.OC1(Cn2ccc3ncccc32)CCN(Cc2ccccn2)CC1 | -13.22
15 | Cc1ccc(CN2CCC3(CC2)C(=O)N(CC(C)C)CCN3C)s1.O=C(O)C(F)(F)F.O=C(O)C(F)(F)F | 102.6
16 | COCCC1CCCCN1Cc1nc(C2CC2)no1 (stereo not drawn) | -11.16
17 | CC(C)N1CCC2(CC1)CC(=O)N(Cc1cc(F)cc(F)c1)C2 | 84.47
18 | CCc1cc(O)n2nc(C3CCN(C(=O)c4ccccn4)CC3)cc2n1 | 117.9
19 | NC(=O)c1cccc(CCNC(=O)N2CCCC2)c1 | -5.891
20 | C=C(C)COc1cccc(C(=O)N(CC)Cc2nc(COC)no2)c1 | -39.48
21 | CS(=O)(=O)NC1CCN(CCc2ccccc2)CC1 | -1.788
22 | Cl.O=C1C(NCc2ccc3c(c2)CCO3)CCN1Cc1ccccc1 (stereo not drawn) | -4.636
23 | COc1ccc(CC2CN(C(=O)c3coc(C)n3)CCO2)cc1 (stereo not drawn) | 123
24 | O=C(NC1CCS(=O)(=O)C1)c1sccc1OC(F)F (stereo not drawn) | 15.29
25 | NC(=O)CN1CCC(Nc2ccnc3ccc(Cl)cc23)CC1 | 13.98
26 | CC(C)NC(=O)NCC(Cc1ccc(F)cc1)C(N)=O (stereo not drawn) | 96.65
27 | CC1CCCN1Cc1cccc(C(=O)Nc2ccc3c(c2)CCC3=O)c1 (stereo not drawn) | 51.3

Row | Structure (SMILES) | Percent Effect [%]
28 | O=C1CCCN1Cc1nc(-c2ccsc2)no1 | -0.6709
29 | CC(C)n1ccnc1CN1C(=O)OC[C@@H]1c1ccccc1 | 11.77
30 | O=C(c1cc(F)ccc1F)C1CCN(C(=O)c2ccccn2)CC1 | 7.01
31 | CN(CC(O)CO)C(=O)c1coc(COc2cccc(F)c2)n1 (stereo not drawn) | -18.15
32 | Nc1ncccc1C(=O)NCc1cccc(Cl)c1 | 135.3
33 | COc1c(C2CCCN2C(=O)c2cccc(C)n2)c(C)nn1C (stereo not drawn) | 93.53
34 | CN(Cc1ccnc2ccccc12)C1CCS(=O)(=O)C1.O=C(O)CC(O)(CC(=O)O)C(=O)O (stereo not drawn) | 102.4
35 | O=C(Cn1cc(Cl)cn1)Nc1ccc2c(c1)OCCCO2 | -3.42
36 | Cc1ccnn1CCC(=O)N1CCOC(CCc2ccccc2)C1 (stereo not drawn) | -2.997
37 | CC(C)NC(=O)[C@H]1CCS(=O)(=O)[C@@H]2CN(c3ncc(F)cn3)C[C@H]12 | -13.53
38 | CN(C)C(=O)N1CCN(C(=O)CCc2ccccc2)[C@H]2CS(=O)(=O)C[C@H]21 | -4.375
39 | CCN(CC)Cc1cc(C(=O)N2CCC3(CCN(C)CC3)C2)c(C)o1 | 8.973
40 | COc1ccc(S(=O)(=O)N2CCC(S(C)(=O)=O)CC2)cc1C | -19.61
41 | Cc1ccc(CN2CCC3(CC2)CCN(Cc2ccco2)CC3)cc1.O=C(O)C(F)(F)F.O=C(O)C(F)(F)F | 0.5302
42 | O=C1CC(N(C(=O)c2ccc(Oc3ccccc3)cc2)C2CC2)C(=O)N1 (stereo not drawn) | -10.84
43 | CCN(CCc1nccs1)C(=O)c1ncoc1C | -4.771
44 | COCCCNC(=O)Nc1ccc(F)c(C(N)=O)c1 | 133.6
45 | COc1ccc2c(c1)CCCN(C(C)C(=O)NC(N)=O)C2 (stereo not drawn) | -1.078
46 | CC(C)(C)OC(=O)N1CCN(c2cccnc2)CC1C(=O)O (stereo not drawn) | 114.7
47 | CCc1cc(CN(C)Cc2nc(-c3ccc(OC)cc3F)oc2C)on1 | -9.467
48 | CN(C)CCN1C(=O)CC[C@@H]2[C@H]1CCN2C(=O)c1ccc(C#N)cc1.O=C(O)C(F)(F)F | -26.6
49 | COC(=O)c1ccc(N2CCN(C(=O)c3ccc(=O)n(C)c3)CC2)cc1 | -4.416
50 | COc1cccc(CCNC(=O)CCS(=O)(=O)C2CCCC2)c1 | 1.804
51 | CCN1CC(C(=O)NC(C)(C)C)CC1=O (stereo not drawn) | -9.629
52 | Cc1nc(NCc2ccc(C)o2)cc(C(=O)N2CCOCC2)n1 | -3.993
53 | CCCn1nc(C)c(CNC(=O)C2COc3ccc(OC)cc3C2)c1C (stereo not drawn) | -13.51
